Here are results for 40 molecules from PubChem BioAssay (NCI).

The panel holds about 83,000 compounds, 20% with a hit somewhere; the sample as a whole holds those more often.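 Single-concentration screen, 48 h exposure, 96-well plates. Endpoint: percent growth. Below 10 = active.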 Active and inactive are the calls of the source.

This assay deals with HCT-15 colon. In words: NCI-60 one-dose screen, 48 h (100 = growth as untreated, 0 = no growth, -100 = all killed). The conditions noted are these: 10 µM. On the procedure: Growth inhibition of the HCT-15 human tumor cell line is measured as a screen for anti-cancer activity. Cells are grown in 96 well plates and exposed to the test compound for 48 hours. Compounds are tested at a single concentration, which is 10^-5 M for most compounds. The reported endpoint is percent growth (GI% or GIPRCNT), where numbers from 0 - 100% represent growth inhibition, and numbers from -100% - 0 represent cell death. For example, a value of 40 represents 60% growth inhibition. A value of 0 means no net growth occurred over the course of the experiment. A value of -40 indicates 40% of cells at the beginning of the experiment died by the end of the experiment. A value of -100 means all cells are dead at the end of the experiment.
NCI-60 Human Tumor Cell Lines Screen was performed using the standard one-dose NCI protocol, which is described in more detail at https://dtp.cancer.gov/discovery_development/nci-60/default.htm.
Compounds with GIPRCNT values below 10 were considered active. Activity score was based on GIPRCNT using the following formula: […]
Score is 0 for GIPRCNT values of 100 or above, 50 for GIPRCNT values of 0, and 100 for GIPRCNT values of -100.
Regarding `COc1ccc(-c2cc(/C=C3\C(=O)Nc4cc(Cl)ccc43)[nH]n2)cc1`, the growth was 28.6% (inactive).

With `O=C(c1ccccc1)C(Nc1ccccc1)c1ccccc1` (stereo not given), the growth was 97.8% (inactive).

Regarding `Cc1nc2sccn2c1-c1csc(Nc2cccc(Cl)c2C)n1`, the growth was 46.4% (inactive).

With `C=CCOc1ccc2c(c1)CC[C@@H]1[C@@H]2CC[C@]2(C)C(=O)/C(=N/O)C[C@@H]12`, the growth was 41.6% (inactive).

In the case of `COc1ccc(/C=C2\SC(=S)N(CCCN3CCOCC3)C2=O)c(OC)c1`, the growth is 91.9% (inactive).

`COc1ccc(C2C=C(c3ccc(Cl)cc3)N=C3SC=CN32)c(Br)c1` (stereo not given): the growth is 74% (inactive).

Turning to `COc1cc(-c2nc3ccc(C)cc3[nH]2)ccc1OCc1nnc(-c2ccc(CC(C)C)cc2)o1`, the growth is 73.8% (inactive).

For `Cc1[nH]nc2c(=S)[nH]c(=O)[nH]c12`, the growth was 103% (inactive).

With `Cc1nc2scc(-c3ccc(Cl)cc3)n2c(=O)c1CCN1CCOCC1`, the growth was 105% (inactive).

Take `CC(C)/C(=N/O)c1ccccc1`: the growth is 110% (inactive).

`COc1ccc2oc(=O)cc(C3c4ccc([nH]4)C(c4cc(=O)oc5ccc(OC)cc45)c4ccc([nH]4)C(c4cc(=O)oc5ccc(OC)cc45)c4ccc([nH]4)C(c4cc(=O)oc5ccc(OC)cc45)c4ccc3[nH]4)c2c1` (stereo not given): the growth was -62.4% (active).

Consider `COc1ccc2c(=O)cc(C(Cl)(Cl)Cl)oc2c1`, for which the growth is 5.59% (active).

For `O=C(O)c1ccccc1C(=O)c1cccc2c(F)cccc12`, the growth is 104% (inactive).

For `N#C/C(=C/c1cc([N+](=O)[O-])ccc1Cl)C(N)=O`, the growth was 83.4% (inactive).

Regarding `COc1cc(-c2cc(-c3cc(OC)c(OC)c(OC)c3)nc3nc(N)[nH]c(=O)c23)ccc1Oc1ccnc2cc(Cl)ccc12`, the growth was 14.6% (inactive).

Take `COCCOC(=O)NC(=O)Nc1ccc(C(=O)c2ccc(Cl)cc2)cc1`: the growth is 20.9% (inactive).

Take `Nc1c(CNCc2nnn(Cc3ccccc3)c2N)nnn1Cc1ccccc1`: the growth was 93.9% (inactive).

Consider `CS(=O)(=O)Nc1ccc([N+](=O)[O-])cc1Oc1ccccc1`, for which the growth was 104% (inactive).

Take `O=C1/C(=C/c2ccc(O)cc2)Oc2ccc(Cl)cc21`: the growth is 89.1% (inactive).

Take `N#CN1CC[C@H](C(=O)Nc2ncc(-c3ccncc3)s2)C1`: the growth is 2.59% (active).

Turning to `COc1ccccc1Cn1cc2c(c1-c1ccccc1)CCc1cnoc1-2`, the growth is 36% (inactive).

On to `N#CN1CC[C@H](C(=O)Nc2ncc(-c3ccccc3)s2)C1`, for which the growth was 3.19% (active).

Take `Cc1ccccc1[P+](Cc1ccccc1)(c1ccccc1)c1ccccc1`: the growth was 90.1% (inactive).

For the molecule `COc1ccc(C2C=C(c3ccc(Cl)c(Cl)c3)N=C3SC(C)=CN32)cc1OC` (stereo not given), the growth is 80.7% (inactive).

With `CCc1ccc(-c2nnc(COc3ccc(-c4nc5cc(Cl)c(Cl)cc5[nH]4)cc3OC)o2)cc1`, the growth is 44.9% (inactive).

As for `CC1=CC2OC34COC3CC(OC(=O)C(F)(F)F)C4(C)C2(C)CC1` (stereo not given), the growth is 97.4% (inactive).

Take `COC(=O)CCCCCCCCC(C)c1ccc(C(C)=O)cc1` (stereo not given): the growth was 103% (inactive).

For `COc1ccc(-c2ccc(-c3ccc(C(=N)N)c(F)c3)s2)cc1`, the growth is -78.9% (active).

Turning to `C[C@]12CC[C@H]3[C@@H](CC=C4C[C@@H](O)CC[C@@]43C)[C@@H]1CC[C@@H]2C(=O)C/C=N/O`, the growth is 86.4% (inactive).

Turning to `CCOC(=O)c1c(C(F)(F)F)n([O-])c2ccc(OC)cc2[n+]1=O`, the growth is 23.7% (inactive).

For `COC(=O)[C@]12CC[C@@H](C)[C@H](C)[C@@H]1C1=CC[C@@H]3[C@@]4(C)CC(=O)[C@H](O)[C@@](C)(CO)[C@@H]4C(=O)C[C@@]3(C)[C@]1(C)CC2`, the growth is -15.1% (active).

`O=C1c2cc(Cl)ccc2-c2c(O)cc(Cl)cc21`: the growth was 81.6% (inactive).

Regarding `CCOCC[P+](c1ccccc1)(c1ccccc1)c1ccccc1`, the growth is 98.8% (inactive).

As for `FC(F)(F)c1ccc(-c2nc(-c3nc4cc(Cl)c(Cl)cc4[nH]3)c3ccccn23)cc1`, the growth is 82.6% (inactive).

Regarding `O=C1NN(c2ccccc2)C(c2cccnc2)=N/C1=C\c1cccnc1`, the growth is 93.9% (inactive).

As for `CC1(C)CCc2cc(-c3ccn(S(=O)(=O)c4ccc(Cl)cc4)n3)ccc2O1`, the growth is 91.3% (inactive).

In the case of `COc1ccc(NC(=O)c2sc3nc4c(cc3c2N)C(O)CCC4)cc1` (stereo not given), the growth was 95.5% (inactive).

With `CCOC(=O)C1=C(Nc2ccc(OC)cc2)C(N)=NC1=N`, the growth was 22% (inactive).

In the case of `O=C(Nc1ccc(CN2CCOCC2)cc1)c1ccc(-c2cc(Cl)ccc2Cl)o1`, the growth is 17% (inactive).

Consider `Cc1ccc(NS(=O)(=O)c2ccccc2)c(NS(=O)(=O)c2ccccc2)c1`, for which the growth was 104% (inactive).
